Bioassay records (PubChem BioAssay)
A selection: hits, their analogues and other compounds. The true share with any hit is near 3.7%.
PI5P4Ka inh – PI5P4K alpha (human) kinase inhibition; P48426; PI5P4Kalpha enzyme, ADP-Glo luminescence, 60 min; active compounds read low; max response, %; 330,000 tested, 1.2% active; active means max response of -50% or lower; inconclusive means between -30% and -50%; inactive means -30% or higher; further: value at the top dose of about 77 µM; on the % scale 0 is the no-effect control and ±100 the full control effect
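Single end-point luminescence (ADP-Glo) quantified ADP from PI5P4Kalpha turnover; ATP 5 microM final, 1 h at RT, 0.1% CHAPS and 0.28 mM EGTA in HEPES pH 7.4.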
VDR inhibitor – inhibitors of human vitamin D receptor; AID 504847; Potency, µM, inactives show max response, negative = inhibition, hits mostly inhibitors; 400,000 tested, 0.93% active; VDR-SRC2-3 peptide fluorescence polarization, 2 h; P11473; further: potency means the concentration at half of the fitted maximal effect; on the % scale 0 is the no-effect control and ±100 the full control effect
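Inhibition of the VDR/SRC2-3 peptide interaction is quantified by fluorescence polarization. Compounds (23 nl, pintool) incubate with the reagents for 2 hours at ambient room temperature.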
PLK1 PBD inh – inhibitors of human PLK1 polo-box domain binding; P53350; Plk1 PBD binding of FITC phosphopeptide, fluorescence polarization; Potency, µM, without a hit: max response, negative = inhibition, hits mostly inhibitors; 360,000 tested, 2.8% active; AID 720504; further: potency means the concentration at half of the fitted maximal effect; series mostly up to about 57 µM; on the % scale 0 is the no-effect control and ±100 the full control effect; nearly all actives have a fitted effect of over 65% in size
FEN1 inhibitor – human FEN1 inhibition | P39748 | Recombinant FEN1 flap cleavage, fluorescence, 15 min | Potency, µM (doses to about 114 µM), for the others: top-dose activity change, negative = inhibition, actives largely listed as inhibitors | 390,000 tested, 0.35% active; further: potency means the concentration at half of the fitted maximal effect; on the % scale 0 is the no-effect control and ±100 the full control effect; nearly all actives have a fitted effect of over 65% in size
Target sequence (P39748 whole entry, looked up): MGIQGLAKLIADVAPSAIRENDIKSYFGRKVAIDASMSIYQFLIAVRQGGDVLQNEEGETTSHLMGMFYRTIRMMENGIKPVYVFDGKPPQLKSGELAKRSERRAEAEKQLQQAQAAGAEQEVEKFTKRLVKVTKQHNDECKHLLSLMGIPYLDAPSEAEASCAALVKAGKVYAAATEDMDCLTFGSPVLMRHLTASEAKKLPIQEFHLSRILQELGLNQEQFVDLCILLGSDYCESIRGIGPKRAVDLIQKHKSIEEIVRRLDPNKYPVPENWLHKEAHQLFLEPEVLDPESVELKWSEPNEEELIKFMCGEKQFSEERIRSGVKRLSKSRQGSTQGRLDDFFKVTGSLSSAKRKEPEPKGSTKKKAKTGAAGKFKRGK
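Read-out was taken twice, immediately and after 15 min, following addition of 50 nM substrate to 10 nM FEN1 that had sat with test compound for 15 min at room temperature. Curves came from a four-parameter Hill model.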
WRN helicase inh – WRN helicase (human) inhibition; Q14191; WRN helicase unwinding, fluorescent forked duplex, kinetic; Potency, µM (titrated, usually from 114 µM), inactives show top-dose activity change, negative = inhibition, usual class: inhibitors; 360,000 tested, 0.46% active; further: potency means the concentration at half of the fitted maximal effect; on the % scale 0 is the no-effect control and ±100 the full control effect; nearly all actives have a fitted effect of over 55% in size
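WRN at 20 nM final preincubated with compound 15 min at room temperature; reaction started with 100 nM fluorophore/quencher forked duplex oligonucleotide and 2 mM ATP final. Unwinding followed kinetically by red fluorescence (ex 525, em 598 nm).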
TCR activator – activates T cell receptor signaling; Potency, µM (titrated, usually from 9.22 µM), for the others: at the top dose activation of IL-2 secretion, most hits filed as activators; AID 504894; primary human leukocytes, anti-CD3, IL-2 HTRF, 48 h; 330,000 tested, under 10 active; further: % of control where 0% means no effect
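Primary human leukocytes receive a-CD3 beads and test compound and are incubated 48 hr. Secreted IL-2 is then assayed by HTRF, measuring 665nm acceptor emission after 320nm excitation of the europium donor.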
* hit, by the source's call; ? = inconclusive; nt = no result shown; ! = repeats disagree; [ ] = dose if it differs, or a comment. Unless noted, the call rests on the fitted dose curve; in most records, active means well fitted curve in the direction sought with a large enough effect; inconclusive means small, poorly fitted or top-dose-only effect, or another doubt; inactive means no such curve, though single readings can be large; an effect the other way counts as inactive or inconclusive.

SMILES	PI5P4Ka inh	VDR inhibitor	PLK1 PBD inh	FEN1 inhibitor	WRN helicase inh	TCR activator
CCc1ccc(S(=O)(=O)c2nnn3c2nc(NCc2cccc(OC)c2)c2cc(Cl)ccc23)cc1	nt	-10%	nt	-13%	nt	nt
O=C1NC(c2ccccc2)Nc2c1sc(=S)n2-c1ccccc1 (configuration not stated)	-4	-6%	21µM*	0%	-2%[57.1 µM]	-4%
Cc1cc(/C=C2\C=Cc3ccccc32)cc(C)c1[N+](=O)[O-]	nt	nt	nt	-24%	nt	nt
Cc1cccc(OCCSc2nc(N)cc(N)n2)c1	-18	?	3.8µM*	-13%	8%	8%
CC(=O)C1=C(O)C(=O)N(c2ccc(C)cc2)C1c1ccc([N+](=O)[O-])cc1 (configuration not stated)	0	-4%	27µM*	-5%	-9%	0%
CCOc1cc(/C=C2\NC(=O)NC2=O)cc([N+](=O)[O-])c1O	-59*	20%	-27%	-17%	-9%	8%
COc1ccccc1N1CCN(C(=O)c2cnc(N3CCOCC3)c3ccccc23)CC1	nt	-8%	nt	-6%	nt	nt
CCCn1ccc2c(OCC(=O)Nc3cc(C)ccc3C)cccc2c1=O	nt	5%	nt	11%	nt	nt
Cc1c(Cl)ccc2c(C(=O)O)cc(-c3ccccc3)nc12	3	-18%	24µM*	2%	-7%[11.6 µM]	1%
Cc1ccc(NC(=O)CCS(=O)(=O)c2ccc3nc(C)sc3c2)cc1	-1	-10%	27µM*	-16%	3%	10%
Fc1ccc(-c2csc(=S)[nH]2)cc1	-51*	79µM*	24µM*	-15%	-35%	nt
COC(=O)c1ccccc1NC(=S)NC(=O)c1ccccc1	-11	-18%	27µM*	-6%	-11%	-12%
COC(=O)c1ccccc1NC(=S)N(C)C	5	8%	-5%	5%	0%	-1%
O=S(=O)(NCC(c1ccc2c(c1)OCO2)N1CCOCC1)c1ccc(Br)cc1 (configuration not stated)	4	-9%	1%	3%	1%	-4%
NNC(=O)c1cc(O)c(O)c(O)c1	-17	-7%	?	22µM*	-16%[57.1 µM]	-2%
NNc1ccc([N+](=O)[O-])c2[nH][nH]c(=O)c12	-83*	nt	24µM*	nt	20µM*	nt
COc1ccc(C(=C2C(=O)Nc3ccccc32)c2ccc(OC)cc2)cc1	nt	-5%	nt	nt	nt	nt
CCCn1c(CCC(=O)O)ccc1-c1ccccc1	?	?	12µM*	12%	1%	-2%
COCCCNC(=O)c1cc2c(-c3cccc(OC)c3)nn(C)c2s1	-1	-8%	0%	0%	-3%	-1%
N#Cc1nc(N2CCCCC2)nc(N2CCCCC2)n1	nt	-9%	nt	8%	nt	nt
Brc1cc(Br)c[n+](CCc2ccccc2)c1	nt	nt	nt	17%	nt	nt
CC(C)(C)NC(=O)NC(=O)COc1ccc(Br)cc1Br	0	-12%	0%	?	-31%[57.1 µM]	1%[46.1 µM]
O=C1C(Cl)=C(N2CCCCC2)C(=O)C(Cl)=C1c1cnc(N2CCCCC2)s1	nt	?	7.5µM*	-2%	?	1%[46.1 µM]
O=C1[C@H]2CCC=C[C@H]2[C@H](c2ccccc2Br)N1Cc1ccccc1	13	56µM*	-14%	0%	-12%	1%[46.1 µM]
COc1ccc(F)cc1C(=O)C1CCCN(Cc2cnc(N3CCCC3)s2)C1 (configuration not stated)	0	11%	-22%	2%	3%	6%
SMILES	PI5P4Ka inh	VDR inhibitor	PLK1 PBD inh	FEN1 inhibitor	WRN helicase inh	TCR activator
O=C(O)Cn1cc(C(=S)N2CCCCC2)c2ccccc21	-13	-24%	15µM*	14%	4%	8%
Cc1ccccc1Nc1oc(-c2ccccc2)nc1CCc1ccccc1	nt	6%	nt	nt	nt	nt
CCC1=Nc2cc(C(=O)NCCCOC(C)C)ccc2Sc2ccccc21	nt	-7%	-6%	-7%	0%	-7%
CNS(=O)(=O)c1cn(CC(=O)N2CCN(c3ccc(Cl)cc3)CC2)cc1S(=O)(=O)NC	nt	10%	nt	3%	nt	nt
O=C(Cn1cc(F)c(=O)[nH]c1=O)NCCO	3	-3%	5.3µM*	14%	7%	0%
CC(C)CC1=C/C(=C/c2ccc(-c3ccccc3)o2)C(=O)O1	-68*	?	11µM*	?	50µM*	8%
CC[C@H](C)[C@H](NC(=O)[C@H](Cc1ccc(O)cc1)NC(=O)[C@@H](NC(=O)[C@@H](N)CCCN=C(N)N)C(C)C)C(=O)N[C@@H](Cc1cnc[nH]1)C(=O)N1CCC[C@H]1C(=O)N[C@@H](Cc1ccccc1)C(=O)O	nt	-4%	nt	nt	nt	nt
Cc1ccc(-c2cn3c(n2)sc2cc(C(=O)NCCCc4ccccc4)ccc23)c(C)c1	nt	11%	nt	-1%	nt	nt
COC(=O)/C(=C(/F)Sc1cc(C)c(O)c(C)c1)C(F)(F)F	nt	1%	3.8µM*	-9%	-16%	-5%
Cc1[nH]c2ccccc2c1C(=O)COC(=O)c1ccccc1SCC(=O)N1CCCC1	nt	nt	nt	-10%	nt	nt
O=C(Nc1ccc(N2CCOCC2)c2nonc12)C1CCCC1	-28	-22%	19µM*	1%	-4%	1%
Cc1ccc(CNC(=O)CCc2c(C)nc3c(-c4ccc(F)cc4)c(C)nn3c2C)cc1	nt	-4%	nt	0%	nt	nt
CCOC(=O)c1cc(-c2ccc(/C=C3/C(=O)NC(=O)C(C#N)=C3C)o2)ccc1Cl	nt	?	3.4µM*	?	?	-1%
COc1ccccc1S(=O)Cc1ccc(C(=O)NCc2ccccc2Cl)o1 (configuration not stated)	-5	?	27µM*	-14%	-1%	8%
Cc1ccc(S(=O)(=O)N2CCCCC2)cc1NC(=O)COC(=O)CNC(=O)c1cc(Cl)cc([N+](=O)[O-])c1	-13	-10%	4%	-6%	-2%	1%
COc1cc2c(NC3CCN(C)CC3)nc(N3CCCN(C)CC3)nc2cc1OCC1CCCCN1 (configuration not stated)	nt	nt	nt	20µM*	nt	nt
COc1cc(/C=C2/C(C)=C(C#N)c3nc(N)c(C#N)c(C)c32)ccc1OCC(=O)O	-15	7%	24µM*	?	?	9%
Cc1nn(-c2ccccc2)c(Cl)c1/C=N/Nc1ccc(S(=O)(=O)Nc2ccccc2C(=O)O)cc1[N+](=O)[O-]	nt	79µM*	27µM*	?	?	4%
Cc1ccc(S(=O)(=O)Nn2c(C)ccc2C)cc1	-58*	1%	-19%	-8%	-3%	-7%
CS(=O)(=O)N1CCC(n2c(C(F)(F)F)nc3cccnc32)CC1	nt	-5%	nt	21%	nt	nt
CCN(CCS(=O)(=O)c1ccc(Cl)cc1)C(=O)Nc1ccccc1	7	-1%	-13%	-1%	?	-2%
Cc1ccc2oc(-c3ccc(C)c(NC(=O)COc4ccc(Cl)cc4)c3)nc2c1	nt	nt	nt	1%	nt	nt
CCn1ccnc1CN1CCc2c([nH]c3ccccc23)C1C1CCCCC1 (configuration not stated)	-6	?	27µM*	4%	9%	1%
